Assays:
Settings in all cases: concentration: 1 μM, replicates: in singlicate; n = 1
CSNK1A1 = tested on: CSNK1A1
CSNK1D = tested on: CSNK1D
CSNK1E = tested on: CSNK1E
CSNK1G1 = tested on: CSNK1G1
CSNK1G2 = tested on: CSNK1G2
CSNK1G3 = tested on: CSNK1G3
CSNK2A1 = tested on: CSNK2A1
CSNK2A2 = tested on: CSNK2A2
CTK = tested on: T1, CTK
T1 construct: gene MATK

DAPK1 = tested on: DAPK1
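Also: KINOMEscan kinase panel screen.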

SMILES | %Inh (CSNK1A1) [%] | %Inh (CSNK1D) [%] | %Inh (CSNK1E) [%] | %Inh (CSNK1G1) [%] | %Inh (CSNK1G2) [%] | %Inh (CSNK1G3) [%] | %Inh (CSNK2A1) [%] | %Inh (CSNK2A2) [%] | %Inh (CTK) [%] | %Inh (DAPK1) [%]
COc1cc2nccc(Nc3ccc(NC(=O)c4ccc(C)cc4)c(O)c3)c2cc1OC.Cl [GW440132] | 0 | 2 | 45 | 0 | 0 | 30 | 0 | 0 | 0 | 0
O=C1NC(=O)C(N2CCc3ccccc32)=C1c1ccccc1Cl [SB-373598] | 33 | 18 | 18 | 13 | 9 | 14 | 2 | 15 | 0 | 22
Cc1nnc(-c2ccc3occ(-c4ccc(S(C)=O)cc4)c3c2)[nH]1 (stereo not drawn) | 0 | 0 | 0 | 8 | 4 | 0 | 63 | 72 | 21 | 10
Cl.NC(=O)c1cccc(Nc2nccc(Nc3ccc(Oc4cccc(Cl)c4)c(Cl)c3)n2)c1 [GW659008] | 1 | 5 | 8 | 0 | 0 | 17 | 15 | 19 | 2 | 0
O=c1cc(N2CCOCC2)nc2n(Cc3cccc(Cl)c3Cl)ccn12 [GSK2286295] | 27 | 26 | 41 | 10 | 0 | 41 | 2 | 5 | 0 | 8
Fc1cc(Cl)ccc1Nc1ccnc2cc(-c3ccc(CN4CCCCC4)o3)ccc12 [GW560116] | 0 | 7 | 46 | 11 | 0 | 23 | 0 | 94.6 | 0 | 1
CC1=C(C(=O)Nc2cc3cn[nH]c3cc2F)C(c2ccc(C(F)(F)F)cc2)CC(=O)N1 (stereo not drawn) [GSK429286] | 0 | 10 | 25 | 7 | 0 | 12 | 18 | 0 | 0 | 9
Cc1ccc(NC(=O)Nc2cc(C(C)(C)C)nn2-c2ccccc2)cc1 [GSK1014915] | 0 | 13 | 0 | 0 | 0 | 25 | 13 | 0 | 18 | 6
Cc1cccc(-c2nc(Nc3cccc(C(N)=O)c3)c3ccccc3n2)n1 [GW876019] | 37 | 8 | 15 | 0 | 0 | 18 | 30 | 19 | 13 | 15

From PMC5540273 (PLoS ONE, 2017)
